Results from PubChem BioAssay AID624465 (National Center for Advancing Translational Sciences (NCATS), 2012).
The campaign covered roughly 360,000 compounds. About 300 (0.083%) were called active. Rule as the data show it: active = activation above about 40%; inconclusive = between about 15% and that limit; inactive = weaker than that. Only a selection was taken, and actives are over-represented in it overall.

The compounds below were run against D(2) dopamine receptor (Homo sapiens) (UniProt P14416) (assay: Beta-Arrestin HTS for Positive Allosteric Modulators of the Human D2 Dopamine Receptor: Agonists). Conditions: DiscoveRx PathHunter D2 beta-arrestin, luminescence, 90 min; stronger effect = higher value; 100% = 57 uM dopamine signal.
Sequence of D(2) dopamine receptor (Homo sapiens) (P14416 whole entry, looked up): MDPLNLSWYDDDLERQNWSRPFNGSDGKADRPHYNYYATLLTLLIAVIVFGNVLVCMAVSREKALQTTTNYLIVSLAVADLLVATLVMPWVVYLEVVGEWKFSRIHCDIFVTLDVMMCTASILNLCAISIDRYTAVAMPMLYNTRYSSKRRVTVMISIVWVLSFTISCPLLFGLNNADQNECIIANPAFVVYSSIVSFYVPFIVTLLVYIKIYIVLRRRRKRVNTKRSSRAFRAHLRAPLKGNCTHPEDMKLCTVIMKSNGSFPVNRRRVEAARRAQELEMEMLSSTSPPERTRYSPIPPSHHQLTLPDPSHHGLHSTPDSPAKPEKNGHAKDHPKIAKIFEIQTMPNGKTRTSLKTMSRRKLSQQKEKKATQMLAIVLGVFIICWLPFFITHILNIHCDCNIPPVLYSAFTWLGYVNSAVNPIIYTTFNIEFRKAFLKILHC
Text: There is great interest in identifying small molecule ligands for G-protein coupled receptors (GPCRs) as nearly 50% of all FDA-approved drugs target these important receptor proteins. […] Amongst the dopamine receptors (DARs), the D2 is arguably one of the most validated drug targets in neurology and psychiatry. For instance, all receptor-based antiparkinsonian drugs primarily work via stimulating the D2 DAR, whereas all FDA-approved antipsychotic agents are antagonists of this receptor. The D2 DAR is also therapeutically targeted in other disorders such as restless legs syndrome, tardive dyskinesia, Tourette's syndrome, and hyperprolactinemia.
To this end, a miniaturized qHTS screen was developed to be screened against the Molecular Libraries Small Molecule Repository (MLSMR). This assay seeks to identify agonists against the D2 DAR.
NIH Molecular Libraries Probe Production Network [MLPCN]
NIH Chemical Genomics Center [NCGC]
PI Name: David Sibley, National Institutes of Neurological Disorders and Stroke
DiscoveRx D2 cells were thawed from frozen stock and seeded at 2,100 cells/ 3 uL/well media (DiscoveRx Plating Reagent 2) with MultiDrop Combi dispenser (Thermo Scientific, Logan, UT) onto white tissue culture treated 1536-well Aurora plates (Brooks Automation, Chelmsford, MA) and allowed to attach overnight at 37 deg C, 5% CO2. Next, 23 nL/well of compound solutions in DMSO were added with a pintool transfer (Kalypsis, San Diego, CA). As the positive control, 1 uL/well dopamine (EC100, 57 uM final concentration) diluted in buffer (HBSS + 10 mM HEPES + SMB + 0.1% Tween-20) was dispensed to 1 column of each plate. The rest of the plate was dispensed with buffer only, 1 uL/well as well. The cells were stimulated by compounds or dopamine control for 90 minutes at 37 deg C, 5% CO2, after which 1.5 ul/well of DiscoveRx detection reagent was added with BioRAPTR FRD dispenser. The detection reagent was prepared by mixing of Galacton Star Substrate, Emerald II solution and PathHunter buffer (supplied by the assay kit) together at 1:5:19 proportion accordingly just prior to dispensing. The plates were incubated at ambient temperature for 1 hour and then the luminescent signal was read on ViewLux plate reader (PerkinElmer, Waltham, MA).

activation, active:
COc1cc(C(=S)N2CCOCC2)cc(OC)c1OC(=O)c1ccc([N+](=O)[O-])cc1[N+](=O)[O-] 48%
COc1cccc(OC)c1OCCN1CCN(C(=O)c2ccco2)CC1 44.2%
O=c1onc(-c2c(F)cccc2F)n1-c1ccccc1Cl 58.1%
Cc1ccc(CN2CCN(c3ncccn3)CC2)c(C)c1 101%
COc1ccc(CCn2c(NN=C3CCCC3)nc3c2c(=O)[nH]c(=O)n3C)cc1 46%

activation, inactive:
COc1cccc(C(NC(C)=O)c2nc(-c3ccccc3OC)cs2)c1 (stereo not given) -6.01%
CC(C)c1ccc(N(C(=O)c2ccco2)C(C(=O)NC2CCCC2)c2cccnc2)cc1 (stereo not given) 1.27%
COc1ccc(CC(=O)NC(C)c2ccc(Cl)c(Cl)c2)cc1S(=O)(=O)N1CCOCC1 (stereo not given) -3.32%
CC(C)C1C(=O)N(Cc2cn(CCC3OCCO3)nn2)CCS(=O)(=O)N1Cc1ccc(-c2ccccc2C(F)(F)F)cc1 (stereo not given) -3.03%
CNC(=O)c1csc(Cc2c(Cl)sc3ccc(Cl)cc23)n1 4.37%
CN(C(=O)c1cccc(NC(=O)Cc2ccc(NC(=O)C3CCCN(C(=O)C4CCCC4)C3)cc2)c1)C1CCC1 (stereo not given) 1.94%
COC(C[C@H](O)CC(=O)COCc1ccccc1)OC 0.157%
COc1ccc(-c2cc(C(=O)N3CCN(Cc4ccc5c(c4)OCO5)CC3)on2)cc1OC -0.403%
Cc1ccc(S(=O)(=O)N(CC(=O)Nc2cccc([N+](=O)[O-])c2)Cc2ccc(Cl)cc2)cc1 -7.47%
O=C(CN(C(=O)CNC(=O)c1cccs1)c1cccc(F)c1)NC1CCCCC1 -1.63%
OCCN1CCN(CCO)C1=S -3.52%
Cc1cc(C)cc(C(=O)N(CCc2ccccc2)C2=CC3CCC(C2)N3C)c1 (stereo not given) 0.198%
Cc1c(NC(=O)C(C)OC(=O)c2cc3c4ccccc4n(C)c3s2)c(=O)n(-c2ccccc2)n1C (stereo not given) -5.25%
O=C1CCC(C(=O)Nc2ccc(OC(F)F)cc2)N1 (stereo not given) -0.767%
Cc1noc(C)c1C(=O)NC(C)c1ccc2c(c1)OCO2 (stereo not given) 2.73%
CC(C)(O)C#Cc1ccc(CNC[C@H]2O[C@@H](n3cnc4c(=O)[nH]c(N)nc43)[C@H](O)[C@@H]2O)s1 -5.21%
COc1cccc(CNc2nc(NCc3cccs3)nc3ccsc23)c1 -1.88%
O=C1c2ccccc2C(=O)N1CCC(O)C[N+](=O)[O-] (stereo not given) -2.92%
C/C(=N\NC(=O)c1ccc(CSc2nc(C)cc(C)n2)cc1)C1CCCCC1 2.32%
COc1cccc(-c2cnc3c(NC(C)=O)cc(-c4cc(F)ccc4OC)cn23)c1 2.15%
OC[C@@H]1CN(Cc2cccs2)C[C@H](n2cnc3c(Nc4ccccc4)ncnc32)O1 -3.6%
O=C1C=CN2CCCC2CC1 (stereo not given) -2.65%
Cc1ccc(C(=O)NC2CCCC(C)C2C)cc1S(=O)(=O)N1CCCCC1 (stereo not given) -2.55%
CCOc1ccc(CC(=O)NCCS(=O)(=O)N2CCN(c3ccccc3)CC2)cc1 0.195%
Cc1ccccc1Nc1scc(-c2ccc(Br)cc2)[n+]1-c1ccccc1C -4.78%
COc1cc(NC(=O)C2CCN(c3cnccn3)CC2)cc(OC)c1 -4.96%
CCCNC(=O)c1cc(C2CCCCN2C(=O)OC)on1 (stereo not given) -5.6%
Cc1nc(-c2ccc(F)cc2)c(CC(=O)N(C)CC(=O)Nc2c(C)cccc2C)s1 0.938%
OCCN1CCN(c2ncnc3c2ncn3[C@H]2CN(Cc3ccco3)C[C@@H](CO)O2)CC1 2.19%
CCCCc1nccn1CCn1ccnc1CCCC -1.34%
CCn1cc(CNC(=O)c2cc([N+](=O)[O-])c(C)c([N+](=O)[O-])c2)cn1 1.34%
O=C(OCC(=O)N1CCN(C(=O)c2ccco2)CC1)c1c(Cl)cccc1Cl -10.9%
CCC(C)NC(=O)Cn1nc(C(F)(F)F)c2c1CCC2 (stereo not given) 1.68%
O=C(CS(=O)(=O)c1cn(Cc2ccc(Cl)cc2)c2ccccc12)N1CCOCC1 -7.71%
CCCCC(=O)N(C)c1c(CC)nc2c(OCc3ccc(S(C)(=O)=O)cc3)cccn12 -2.46%
CC(=O)NN=C(C)c1ccc(NC(=O)C2CC2)cc1 -2.2%
O=C(O)C1CCN1C1CCCCC1 (stereo not given) -0.715%
CC(OC(=O)CNS(=O)(=O)/C=C/c1ccccc1)C(=O)Nc1ccc(S(=O)(=O)N2CCCC2)cc1 (stereo not given) 0.137%
CCC(C(=O)NC1CCCCC1)N(C(=O)c1snc(C(N)=O)c1N)c1ccc(OC)cc1OC (stereo not given) -1.51%
O=C(CN1CCOCC1)Nc1c2c(nc3c1CCC3)CCC2 -3.04%
CO/N=C/c1cn(-c2ccc(Cl)cc2)nn1 -5.2%
CCOc1ccc(NC(=O)CN(C)C(=O)c2c(C)noc2C)cc1OCC -1.71%
Cc1ccc(N=C2NC(=O)c3cccc([N+](=O)[O-])c32)cc1 1.24%
COc1ccc(C(C)(O)c2nc(-c3ccc(C)c(C)c3)cs2)cc1 (stereo not given) 0.66%
C/C=C/C(=O)Nc1nnc(C(C)C)s1 -0.338%
O=c1ccc(-c2ccc(S(=O)(=O)Nc3ccccc3)o2)n[nH]1 -1.56%
CC(=O)Nc1ccc(CNc2nc(NCCN(C)C)nc3cc(-c4ccccc4)sc23)cc1 -1.9%
Cn1nc(C(F)(F)F)c(C(=O)Nc2cccc(C(F)(F)F)c2)c1SCc1ccc(Cl)cc1 2.52%
CCCCN1C(=O)C(CC(=O)NC(c2ccccc2)c2ccccc2)CC(C(=O)N2CCOCC2)=C1C (stereo not given) -7.35%
CC1=C(C(=O)Nc2cccc(C(=O)NCC(C)c3ccccc3)c2)SCCO1 (stereo not given) 2.99%
